Data published in PubChem BioAssay AID743266 (National Center for Advancing Translational Sciences (NCATS), 2014).
About 310 (0.076%) of roughly 410,000 compounds were called active. A call without a number means that no potency is given here. Another 2% or so got no clear call; they are omitted. Calls come from the whole dose curve; as a rule, active = well fitted activation curve with a large enough effect; inconclusive = small, poorly fitted or top-dose-only effect, or another doubt; inactive = no such curve, though single readings can be large or run the other way. Only a selection was taken, and actives are over-represented in it overall.

target: Parathyroid hormone/parathyroid hormone-related peptide receptor (Homo sapiens) (UniProt Q03431); test: qHTS for PTHR1 Agonists: Primary Screen; details: HEK293 GP2 PTHR1 cells, GloSensor cAMP luminescence, 1 h; series mostly up to 115 µM; note: nearly all actives have a fitted effect of over 55% in size
Excerpt: The goal of the proposed studies is to discover new compounds that act as potent agonists on the parathyroid hormone receptor type-1 (PTHR1). The PTHR1 plays critical roles in maintaining blood calcium and phosphate levels, as well as in controlling bone remodeling. PTHR1 agonists could thus be useful for treating diseases such as hypoparathyroidism and osteoporosis. In the former disease, an agonist drug would help maintain normal blood calcium and phosphate levels under conditions of parathyroid hormone deficiency. In the latter disease, an agonist drug would stimulate new bone formation and thus reduce the risk of fracture, under conditions of bone fragility, as occurs in aging.
To that end, we performed a quantitative high-throughput screening (qHTS) of the Molecular Libraries Probe Centers Network (MLPCN) compound libraries at the NIH Chemical Genomics Center (NCGC) for the parathyroid hormone receptor type-1 (PTHR1) using a unique HEK-293-derived cell line (GP2) that expresses the PTHR1 and a glosensor cAMP reporter construct.
NIH Molecular Libraries Probe Production Centers Network [MLPCN]
NIH Chemical Genomics Center [NCGC]
Assay Submitter (PI): Thomas Gardella, Massachusetts General Hospital
4 microL are dispensed into a 1536-well micro plate to yield 3,000 cells/well. The plates are then incubated overnight, after which 4 microL of 0.5 mM of BIoTium Luciferin plus 0.5 mM IBMX are added. They are then incubated at 37 degree for one hour before 23 nL of compounds are added through pinning and then incubated at 37 degree again for another hour. After the plates are kept at room temperature for 15 min before they are read on the ViewLux to measure luminescence.
Potency is the fitted concentration of half-maximal effect.

Parathyroid hormone/parathyroid hormone-related peptide receptor (Homo sapiens), sequence (Q03431 whole entry, looked up): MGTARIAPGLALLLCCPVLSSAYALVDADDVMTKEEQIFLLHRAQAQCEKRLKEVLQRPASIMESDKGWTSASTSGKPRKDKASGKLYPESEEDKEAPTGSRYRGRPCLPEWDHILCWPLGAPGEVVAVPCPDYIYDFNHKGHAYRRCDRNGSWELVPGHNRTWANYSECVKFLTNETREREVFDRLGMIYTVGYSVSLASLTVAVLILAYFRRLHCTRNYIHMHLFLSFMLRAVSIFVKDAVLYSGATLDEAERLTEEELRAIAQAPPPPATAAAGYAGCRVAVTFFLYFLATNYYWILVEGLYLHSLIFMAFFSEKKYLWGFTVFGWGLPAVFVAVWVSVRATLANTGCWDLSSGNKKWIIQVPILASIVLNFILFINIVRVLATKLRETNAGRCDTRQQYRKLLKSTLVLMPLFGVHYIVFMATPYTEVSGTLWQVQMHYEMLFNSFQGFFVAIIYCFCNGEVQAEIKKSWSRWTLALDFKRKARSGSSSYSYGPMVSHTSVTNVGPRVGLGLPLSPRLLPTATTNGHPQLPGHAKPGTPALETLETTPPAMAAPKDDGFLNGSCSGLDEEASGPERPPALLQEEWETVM

SMILES | Potency
COc1cc(C(=O)NCCS(=O)(=O)N2CCN(c3ccccc3)CC2)cc(OC)c1OC | inactive
CCCS(=O)(=O)N1CCC(n2c(C(F)(F)F)nc3cccnc32)CC1 | inactive
CC(=O)c1ccc(NC(=O)C2CCN(S(=O)(=O)c3c(C)noc3/C=C/c3ccc(C)cc3)CC2)cc1 | inactive
CCN(CC)S(=O)(=O)c1ccc2c(c1)N(CC(=O)NCC(C)c1ccccc1)C(=O)CO2 (stereo not drawn) | inactive
O=C(CCS(=O)(=O)c1cc(Br)cc2c1N(C(=O)C1CC1)CC2)Nc1ccc(C(F)(F)F)cc1 | inactive
O=S(=O)(NCC(c1ccco1)N1CCOCC1)c1cc(F)ccc1F (stereo not drawn) | inactive
Cc1cc(C)cc(NC(=O)CSc2nc(=O)n(CCN3CCOCC3)c3c2CCC3)c1 | inactive
CCOC(=O)c1c(S(=O)(=O)N2CCCC(C(=O)NCc3ccc(F)cc3)C2)c(C)n(CC)c1C (stereo not drawn) | inactive
CN1CCN(C(CNC(=O)c2ccccc2F)c2ccc3c(c2)OCO3)CC1 (stereo not drawn) | inactive
Cc1ccc(C)c(NC(=O)CSC2=Nc3ccccc3N=C(c3ccc(F)cc3)C2)c1 | inactive
Cc1c(Cl)cccc1NC(=O)N1CCN(C(=O)c2nsc3ccccc23)CC1 | inactive
CCc1ccc(NC(=O)CCS(=O)(=O)c2cc3c(cc2Cl)NC(=O)CO3)cc1 | inactive
COC(=O)c1ccccc1NC(=O)c1ccc2c(=O)n3c(nc2c1)CCCCC3 | inactive
Cc1cccc(C)c1-n1ncc(C(=O)NCCCN2CCCCC2)c1C1CCN(C(=O)OC(C)(C)C)CC1 | 14.1 µM (active)
CCCc1nn2c(=O)cc(COC(=O)c3ccc(NC(=O)COc4ccc(F)cc4)cc3)nc2s1 | inactive
COc1ccc(C2(Nc3cccc(F)c3)C(=O)c3ccccc3C2=O)cc1 | inactive
Cc1ccc(C)c(N2CCN(c3ccc4cc(S(=O)(=O)N5CCC(C)CC5)ccc4n3)CC2)c1 | inactive
CCOC(=O)N1CCc2c(sc3c2C(=O)NC(c2ccccc2F)N3)C1 (stereo not drawn) | inactive
CCN(CC)S(=O)(=O)c1ccc2c(c1)nc(CN(C)C(=O)Nc1ccc(Cl)cc1)n2C | inactive
Cc1ccc(Cc2cnc(N)s2)o1 | 3.55 µM (active)
CCOC(=O)c1ccccc1NC(=O)c1sc2nc(-c3ccc(F)cc3)cn2c1C | inactive
CC1CCCN(c2csc3ccc(F)cc3c2=O)C1 (stereo not drawn) | inactive

SMILES | Potency
CCOC(=O)c1c(C)[nH]c(CCC(=O)NCCCN2CCN(c3cccc(Cl)c3)CC2)c1C | inactive
CCOc1cc(CNC(=O)c2sc3ncnc(N(C)C4CCCCC4)c3c2C)ccc1OC | inactive
Cc1ccccc1CSc1nc2c([nH]c3ccccc32)c(=O)n1C | inactive
Cc1ccc(CNC(=O)CCC(=O)N2Cc3ccccc3Oc3ncccc32)cc1 | inactive
COc1ccc(C2c3c(oc4ccccc4c3=O)C(=O)N2Cc2ccc3c(c2)OCO3)cc1 (stereo not drawn) | inactive
COC(=O)c1c(NC(=O)c2cc(=O)c3c(C)cc(C)cc3o2)sc2c1CCCC2 | inactive
COc1ccccc1NC(=O)Cn1cnc2ccc(S(=O)(=O)N3CCC(C)CC3)cc2c1=O | inactive
CCOc1ccccc1N(CC)C(=O)Nc1cn(C)c(=O)c2ccccc12 | inactive
CCc1ccc(CN(Cc2ccco2)C(=O)COc2ccc(Cl)c(C)c2)cc1 | inactive
CN(C)Cc1c(O)ccc2c(=O)c(-c3ccccc3Cl)coc12 | inactive
Cn1c(=O)[nH]c(=O)c2c1nc(NCCc1ccccc1)n2Cc1ccc(F)cc1 | inactive
Cc1ccc(CN2COc3cc(C)c4c(oc(=O)c5ccccc54)c3C2)cc1 | inactive
COc1cccc2c1cc1c(=O)n(CC(=O)N3CCN(c4ccccc4)CC3)nc(C)n12 | inactive
COC(=O)c1ccccc1NC(=O)c1ccc(COc2ccccc2Cl)o1 | inactive
COc1ccc(CNc2nc(-c3ccc(Cl)cc3)nn2C(=O)c2ccccc2)cc1 | inactive
COc1cc(Cl)c(NC(=O)C(NS(=O)(=O)c2cccs2)C(C)C)c(OC)c1 (stereo not drawn) | inactive
CCN(CC)c1ccc(NC(=O)Cn2nc3c(cc2=O)CCCC3)c(C)c1 | inactive
CCOc1ccc(CNCc2c(C(=O)O)c(C)n(Cc3cccc(OC)c3)c2C)cc1OC | inactive
CCC(=O)N1CCc2cc(CNC(=O)Nc3ccccc3Cl)ccc21 | inactive
Cc1cc(C)cc(NC(=O)Cn2nc(N3CCN(c4ccccc4)CC3)ccc2=O)c1 | inactive
COc1ccc(CCNC(=O)c2nn(C)c3c2CSc2ccccc2-3)cc1OC | inactive
